Results filed as inconclusive are left out. A number with no mark means an inactive call. Calls of active or inactive are those of the source. Calls come from the whole dose curve; as a rule, active = well fitted cell-killing curve with a large enough effect; inconclusive = small, poorly fitted or top-dose-only effect, or effect the other way; inactive = flat fitted curve, though single readings scatter.
Experiment: MultiTox-Fluor Cytotoxicity Assay - LYMP1-002 - Live Cells (AID 955)
Conditions: LYMP1-002 lymphoblastoid live-cell protease fluorescence viability; series mostly up to 46.1 µM; viability change, negative = cytotoxic: at the top concentration
Description: NIH Chemical Genomics Center [NCGC]
NIH Molecular Libraries Screening Centers Network [MLSCN]
National Institutes of Environmental Health Sciences [NIEHS]
National Toxicology Program [NTP]
We have developed a 1536-well cell-based assay for quantitative high throughput screening (qHTS) against a number of cell lines to determine in vitro cytotoxicity of small molecules. This particular assay uses a human lymphoblastoid cell line (LYMP1-002) purchased from Coriell Institute.
NCGC Assay Protocol Summary:
The MultiTox-Fluor Cytotoxicity Assay (Promega) is a homogeneous method to simultaneously measure the relative number of live and dead cells in culture by detecting changes in cell membrane integrity. There are two fluorogenic peptide substrates in the assay reagent. Viable cells are determined when the cell-permeant substrate (GF-AFC) enters the cell and is cleaved by protease from live cells resulting in liberated fluorophore. This live-cell protease activity restricted to viable cells is proportional to cell number. The dead cells are determined by using fluorogenic cell-impermeant peptide substrate (bis-AAF-R110) which cleaved by dead cell proteases leaking from damaged cell membrane.
Using the MultiTox-Fluor Cytotoxicity Assay, the relative number of live cells was measured in the lymphoblastoid cell line with complete culture medium following compound treatment for 16 hours. The assay was performed in opaque black Kalypsys 1536-well plates. In the screen, tetraoctylammonium bromide was used as positive control. Library compounds were measured for their ability to cause acute toxicity in the cell line, as reflected by a decrease in live cell protease activity, in a concentration-dependent manner. […] AC50 values were determined from concentration-response data modeled with the standard Hill equation.
qHTS protocol for MultiTox-Fluor Cytotoxicity assay
[Step] [Parameter] [Value] [Description]
1. Reagent; 5 uL; 2500 lymphoblastoid cells/well
2. Time; 5 hr; 37 C incubation
4. Controls; 23 nL; Tetraoctylammonium bromide 6.4pM to 92 uM
5. Time; 16 hr; 37 C incubation
6. Reagent; 5 uL; MuliTox-Fluor Assay reagent
7. Time; 60 min; Room Temperature
8. Detection; live-cell fluorescence (Ex/Em=405/510); EnVision plate reader
Keywords: cell viability, cytotoxicity, lymphoblastoid cell line, fluorescence, NTPHTS, NTPHTS_NCGC, NIEHS, EPA, DSSTox, MLSMR, MLSCN, NIH Roadmap, qHTS, NCGC
% is set by controls: 0 for no effect and ±100 for the full control effect.

Structure (SMILES) | viability change, negative = cytotoxic [%] | outcome
C[C@]1(O)CC[C@H]2[C@@H]3CCC4=CC(=O)CC[C@]4(C)[C@@]3(F)[C@@H](O)C[C@@]21C | 4.2 | 
Nc1ccccc1C(=O)O | 1.7 | 
Oc1ccc(Cl)cc1 | 0.104 | 
C[C@]12CCC(=O)C=C1CC[C@@H]1[C@@H]2CC[C@]2(C)C(=O)CC[C@@H]12 |  | inactive
CC(C)c1cccc(C(C)C)c1O | 2.15 | 
C[C@]12CCC(=O)C=C1CC[C@@H]1[C@@H]2CC[C@@]2(C)[C@H]1CC[C@]2(C)O | -11.4 | 
CCC(C)(C)c1ccc(O)cc1 | 7.16 | 
Clc1ccc(C(c2ccc(Cl)cc2)C(Cl)(Cl)Cl)cc1 | -5.18 | 
CC(C)NC(C)C | -7.28 | 
COP(=S)(OC)Oc1ccc(SC)c(C)c1 | 9.19 | 
COc1cc(OC)c(OC)cc1C=O | -6.2 | 
O=P1(N(CCCl)CCCl)NCCCO1 (centres undefined) | -5.89 | 
COC(=O)C(c1ccccc1)C1CCCCN1 (centres undefined) | 1.85 | 
CN1C[C@H](C(=O)N[C@]2(C)O[C@@]3(O)[C@@H]4CCCN4C(=O)[C@H](Cc4ccccc4)N3C2=O)C=C2c3cccc4[nH]cc(c34)C[C@H]21 | -21.2 | 
Nc1ccccc1 | 3.9 | 
O=C(O)CCCc1ccc(N(CCCl)CCCl)cc1 | -8.06 | 
NCCc1ccc(O)cc1 | -2.02 | 
CCCC(C)(COC(N)=O)COC(N)=O | 10.7 | 
CCOC(=O)CC(SP(=S)(OC)OC)C(=O)OCC (centres undefined) | -12.9 | 
